Among the data in PubChem BioAssay AID371 (SRMLSC, 2006) are growth inhibition values, retold here.

In all, about 3,300 compounds went through this assay and about 280 (8.5%) were called active. Shown is part of a subset that was picked to be rich in actives. Values without a mark were called inactive.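 The calls were made as follows: active = mean growth inhibition over the two runs of 50% or more; inactive = mean growth inhibition under 50%.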

A short description of the assay: A549 NSCLC cell proliferation inhibitors – ATP luminescence, human non-small cell lung line, primary screen (AID 371).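 Also: compound exposure lasted 72 h before the ATP read; 0% = untreated cell signal and 100% = no luminescence left.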 The note with it: at 10 µM, hits give high values.
Regarding `C1CCC(C(CC2CCCCN2)C2CCCCC2)CC1` (stereo not given), the growth inhibition was 91.8% (active).
With `CCN1CC2=C(OC(N)=C(C#N)C2c2ccccc2)/C(=C\c2ccccc2)C1` (stereo not given) the figure was 46.8%; with `CCN(CC)C(=O)CSC1=C(C#N)C(c2ccco2)C(C(=O)OCCOC)=C(C)N1` (stereo not given), 1.8%.
For `O=C(NCCO)C1(c2ccccc2)CCCC1`, the growth inhibition was 0.3%.
For the molecule `Cc1cc(C)n2c3c(c(C#N)c2n1)CC(C)(C)OC3`, the growth inhibition was 5.01%.
`COC(=O)CN1C2(C#N)CCCCC2CC2CCCCC21C#N` (stereo not given): the growth inhibition was 5.83%.
With `OC(CCN1CCCCC1)(c1ccccc1)C1CCCCC1` (stereo not given) the figure was 1.96%; with `CC1=C(C(=O)Nc2ccccc2)C(c2ccncc2)C(C#N)=C(SCC(=O)NC(C)C)N1` (stereo not given), 6.59%.
Regarding `COc1ccccc1-c1nn2c(-c3ccco3)nnc2s1`, the growth inhibition is 21.8%.
As for `CCCCNC(=O)c1c(N)n(/N=C/c2cccnc2)c2nc3ccccc3nc12`, the growth inhibition was 5.46%.
Consider `O=C(NCc1cccnc1)/C(=N\O)c1ccccc1`, for which the growth inhibition is 0.76%.
As for `Cc1nnc(SCCC#N)n(CCC#N)c1=O`, the growth inhibition was -2.27%.
As for `CCOC(=O)c1[nH]c2ccc(OC)cc2c1NC(=O)CN1CCN(c2ccccn2)CC1`, the growth inhibition is 0.14%.
For the molecule `CC(=O)c1cc2c(=O)c3ccccc3oc2nc1C`, the growth inhibition is -5.08%.
In the case of `N=c1c(C(=O)NCc2ccccc2)cc2c(=O)n3ccccc3nc2n1Cc1ccco1`, the growth inhibition is 90.5% (active).
For the molecule `CC[C@]1(O)CC2CN(CCc3c([nH]c4ccccc34)[C@@](C(=O)OC)(c3cc4c(cc3OC)N(C=O)[C@H]3[C@@](O)(C(=O)OC)[C@H](OC(C)=O)[C@]5(CC)C=CCN6CC[C@]43[C@@H]65)C2)C1` (stereo not given in full), the growth inhibition is 59.6% (active).
Regarding `Cc1nc(N2CCN(Cc3ccccc3)CC2)c(C#N)c2c1COC(C)(C)C2`, the growth inhibition was 17.5%.
For `CC(=O)/C(C#N)=C1\NC(=O)C(Cc2ccccc2)S1` (stereo not given), the growth inhibition is 56% (active).
For the molecule `COc1ccc(/C=N/n2cncn2)cc1COc1ccc(NC(C)=O)cc1`, the growth inhibition was 5.25%.
On to `COc1ccc(Nc2cc(C)nc(-n3nc(C)cc3C)n2)cc1`, for which the growth inhibition is 66.2% (active).
With `N#Cc1c(N)n(CCOC(=O)c2cccc(Br)c2)c2nc3ccccc3nc12`, the growth inhibition was 3.2%.
Take `CC(C)C(=O)N1CCN(c2nc(-c3ccccc3)c3c(c2C#N)CCCC3)CC1`: the growth inhibition was 68% (active).
Then `Cc1cc(=O)oc(C)c1C(=O)N1CCN(Cc2ccc3c(c2)OCO3)CC1`, with 8.78%.
Regarding `CCN(CC)CCN1C(=O)C(=O)/C(=C(/O)c2ccc(OC)cc2)C1c1ccco1` (stereo not given), the growth inhibition is 2.24%.
Then `CCOC(=O)c1cnc(SC2CC(=O)N(c3cccc(OC)c3)C2=O)nc1N` (stereo not given), with -4.72%.
With `Cc1cc(C)n(C(=O)CNC(=O)CCc2ccccc2)n1` the figure was -2.74%.
Consider `CCOC(=O)C1=C(CSc2nc3c(cc2C#N)CCC3)OC(N)=C(C#N)C1c1ccccc1` (stereo not given), for which the growth inhibition is 21%.
Then `CSc1nc(N)nc(SCC(=O)C23CC4CC(CC(C4)C2)C3)c1C#N`, with 74.9% (active); and `Cn1ncc2c(Nc3ccccc3Br)ncnc21`, with 4.98%.
On to `COc1ccc(C(=O)Nc2nc(N)n(-c3ccccc3)n2)cc1OC`, for which the growth inhibition is 1.17%.
As for `Clc1ccc(-n2ncc3c(NCc4cccs4)ncnc32)cc1`, the growth inhibition was 20.6%.
Take `N#Cc1nc(COc2ccc(Br)cc2)oc1N1CCCC1`: the growth inhibition is 31.8%.
Turning to `COc1ccccc1C(CC(=O)Nc1nccs1)c1ccco1` (stereo not given), the growth inhibition was 11.7%.
For the molecule `COC(=O)C(NC(C)=O)(Nc1ccc(Br)cc1)C(=O)OC`, the growth inhibition is 36.9%.
For `COc1cccc(N2CCN(C(=O)c3ccc(=O)oc3)CC2C)c1` (stereo not given), the growth inhibition is -1.33%.
On to `N#CC1=C(N)NC(SCc2ccc(F)cc2)=C(C#N)C12CCCCC2`, for which the growth inhibition was 84.3% (active).
Take `COc1ccc(-c2nnc3sc(-c4c(OC)cccc4OC)nn23)cc1`: the growth inhibition is 16.6%.
Regarding `COc1ccc(/C(O)=C2/C(=O)C(=O)N(CCN3CCOCC3)C2c2ccccn2)cc1OC` (stereo not given), the growth inhibition was 0.85%.
`O/N=C1\CCc2cc(Cl)ccc21`: the growth inhibition was -5.2%.
Then `C=CC[N+](C)(C)CCCNC(=O)/C=N/O`, with -6.91%.
Take `COc1ccccc1N=Cc1nc(-c2ccccc2)oc1OC(C)=O`: the growth inhibition is 51.8% (active).
On to `Cc1ccc(N(CC(=O)O)C2SC(=O)NC2=O)cc1` (stereo not given), for which the growth inhibition was -7.76%.
With `CC1CC(C(F)(F)F)n2ncnc2N1` (stereo not given), the growth inhibition is 2.4%.
As for `O=C(NC1CCCCC1)[C@H](O)[C@@H](O)C(=O)NC1CCCCC1`, the growth inhibition was -22.3%.
For the molecule `CC1(C)SC2[C@H](NC(=O)C(NC(=O)N3CCNC3=O)c3ccccc3)C(=O)N2C1C(=O)O` (stereo not given in full), the growth inhibition was 3.08%.
For the molecule `O=C(O)CCCc1ccccc1`, the growth inhibition was -1.26%.
As for `O=CNC(=O)c1ccccc1C(=O)O`, the growth inhibition is -1.48%.
In the case of `Cc1cc(OCCN2CCOCC2)nc2ccccc12`, the growth inhibition is 10.6%.
Turning to `COc1cccc(Cn2c(NCc3ccccn3)nc3c2c(=O)n(C)c(=O)n3C)c1`, the growth inhibition is 23.9%.
On to `CC(C)CC(=O)Nc1ccccc1N1CCCC1`, for which the growth inhibition was 3.4%.
Then `CCc1nc(N)nc(N)c1-c1ccc(Cl)cc1`, with 79.6% (active); and `CCNC(=O)N(C(=O)NCC)n1c(C)nnc1C`, with -3.85%.
With `CCCCN(CCCC)c1nc2ccccc2nc1C(C#N)C(=O)NCCCOC` (stereo not given), the growth inhibition was 9.29%.
On to `COc1ccc(C2(CN(C(C)=O)C(C)=O)CCCC2)cc1OC`, for which the growth inhibition was 9.44%.
Take `N#Cc1nc(COc2ccc(Br)cc2)oc1NCCN1CCOCC1`: the growth inhibition was 13.4%.
With `O=C(Nc1nc(NC(=O)c2ccco2)n(-c2ccccc2)n1)c1ccccc1` the figure was 82.7% (active); with `N#CC1=C(N)N2C(=C(C#N)C1c1ccccc1)Sc1ccccc12` (stereo not given), -5.42%; with `COc1cccc(N2CCN(c3ncnc4c3[nH]c3ccccc34)CC2C)c1` (stereo not given), 91.9% (active).
As to `N#Cc1c(NCCN)nc(NCc2ccccc2)c2c1CCN(Cc1ccccc1)C2`, the growth inhibition is 91.8% (active).
Then `COC(=O)c1[nH]c2cc(OC)ccc2c1NC(=O)CN1CCN(c2cccc(C)c2)C(C)C1` (stereo not given), with 68% (active).
